From PubChem BioAssay AID434970 (Sanford-Burnham Center for Chemical Genomics, 2010) come the findings set out here.

Among all 11,000 compounds or so, about 310 (2.8%) were called active. Cut-off read from the data, not from the text of the source: active = activity change below about -85%; inactive = the rest. The list comes from a sample in which actives are over-represented; it also holds similar structures and randomly drawn compounds.

The experiment deals with intestinal alkaline phosphatase [Mus musculus]. As to the kind of experiment: activators of mouse IAP, confirmation, biochemical, luminescence, single concentration (AID 434970). The conditions noted are these: purified mouse IAP, CDP-Star luminescence, 30 min, at 10 µM; activation factor: measured here: IAP activation factor, stronger effect = higher value; activity change, negative = activation: stronger effect = lower value.
Turning to `O=C(NC1CCCCC1)N1CCN(c2ccccc2)CC1`, the activation factor is 0.931 and the activity change, negative = activation is 6.95% (inactive).
For `Cc1ccc(C2=NN3C(C(=O)c4ccccc4)Oc4ccccc4C3C2)cc1` (stereo not given), in that order: 0.916 and 8.35% (inactive).
Regarding `Cc1ccc(S(=O)(=O)NNC(=O)C2CCN(Cc3ccccc3)CC2)cc1`, the activation factor amounted to 0.94 and the activity change, negative = activation was 6% (inactive).
For `O=C(CC1CCCC1)Nc1nnc(C2CC2)s1`, in that order: 0.933 and 6.65% (inactive).
For `C=CCONC(=O)Cc1ccccc1`, in that order: 1.1 and -9.55% (inactive).
In the case of `CCOc1cc(/C=N\NC(=O)c2ccc(NC(=O)CC)cc2)ccc1OC(=O)c1ccccc1`, the activation factor was 1.02 and the activity change, negative = activation was -1.9% (inactive).
For the molecule `CCCCC(=O)Nc1ccc(NC(=O)c2cccnc2)cn1`, the activation factor came to 1.06 and the activity change, negative = activation is -5.55% (inactive).
Take `COc1ccc(NC(=O)Nc2ccc3c(c2)N(C)C(=O)CS3)cc1OC`: the activation factor came out at 1.48 and the activity change, negative = activation is -48.4% (inactive).
For `O=C(Nc1cccn(Cc2ccc(F)cc2)c1=O)NC1CCCCC1`, in that order: 0.962 and 3.75% (inactive).
For `COc1cc(NC(=S)NCCC(c2ccccc2)c2ccccc2)cc(OC)c1`, in that order: 3.28 and -228% (active).
`CCCN1Cc2cc(OC)ccc2-c2ccccc2S1(=O)=O`: the activation factor came out at 1.13 and the activity change, negative = activation is -13.1% (inactive).
As for `CC(NC(=O)C1CCC1)c1ccccc1` (stereo not given), the activation factor amounted to 1.12 and the activity change, negative = activation was -11.9% (inactive).
For the molecule `O=C(c1ccco1)N1CCN(CC(O)Cn2c3ccccc3c3ccccc32)CC1` (stereo not given), the activation factor came to 0.97 and the activity change, negative = activation is 2.95% (inactive).
For `Cc1cc2c(ncn2C)c(NS(=O)(=O)c2cc(Cl)ccc2Cl)c1C`, in that order: 0.946 and 5.45% (inactive).
Turning to `Cc1ccc(CNC(=O)/C(C#N)=C\c2ccc(N(C)C)cc2)cc1`, the activation factor is 0.817 and the activity change, negative = activation was 18.4% (inactive).
For `O=C(Nc1cccc(-c2cccc(F)c2)c1)C1CCN(Cc2ccc(CO)o2)CC1`, in that order: 1.64 and -64.3% (inactive).
Consider `CC1CCCN(C(=O)C2(NC(=O)Nc3cccc(F)c3)CCCCC2)C1` (stereo not given), for which the activation factor was found to be 1.81 and the activity change, negative = activation is -81.1% (inactive).
For `CC(C)OCCCNC(=O)C(=O)NCCCOC(C)C`, in that order: 0.962 and 3.8% (inactive).
With `O=C(NC1CCCC1)C(c1ccc(F)cc1)N(Cc1ccc(F)cc1)C(=O)c1ccn[nH]1` (stereo not given), the activation factor was determined as 2.05 and the activity change, negative = activation was -105% (active).
For `O=C(NCCc1ccncc1)Nc1ccc(Cl)cc1`, in that order: 1.09 and -8.6% (inactive).
For `COc1cccc(-n2c(SCC(=O)Nc3nccs3)nnc2-c2ccoc2C)c1`, in that order: 0.982 and 1.8% (inactive).
For `CCn1nc(C)c(CN2CCC(C(=O)Nc3cccc(-c4cccc(Cl)c4)c3)CC2)c1C`, in that order: 4.74 and -374% (active).
Take `S=C(NCCNCc1ccccc1)NC1CCCCC1`: the activation factor amounted to 1.18 and the activity change, negative = activation was -18% (inactive).
For `Cc1ccc(NC(=O)c2ncn(CC(=O)NCC(C)c3ccccc3)n2)cc1C` (stereo not given), in that order: 0.995 and 0.5% (inactive).
For `COc1ccc(C(=O)Nc2ccccc2C(=O)N/N=C/c2cccc3ccccc23)cc1`, in that order: 1.02 and -1.95% (inactive).
For `O=C(NCc1ccc2c(c1)OCO2)C1CCCN1C(=O)Nc1cccc(Cl)c1` (stereo not given), in that order: 1.03 and -2.95% (inactive).
Regarding `COc1ccc(C(=O)NC(Oc2ccccc2)C(Cl)(Cl)Cl)cc1` (stereo not given), the activation factor was found to be 1.06 and the activity change, negative = activation was -6.15% (inactive).
For `COc1ccc(CNc2ncnc3c2[nH]c2ccccc23)cc1`, in that order: 2.71 and -171% (active).
With `O=[N+]([O-])c1ccc2n[nH]nc2c1`, the activation factor amounted to 1.02 and the activity change, negative = activation was -2.4% (inactive).
As to `O=C(Nc1c(-c2ccccc2)nc2sccn12)c1ccccc1`, the activation factor came to 0.907 and the activity change, negative = activation is 9.25% (inactive).
For `COc1cccc(-c2nn(-c3ccccc3)cc2C(=O)NCC(=O)O)c1`, in that order: 1.08 and -8.2% (inactive).
Turning to `O=C(NCCCn1ccnc1)Nc1cccc(Cl)c1`, the activation factor came to 1.23 and the activity change, negative = activation is -23.4% (inactive).
Take `COc1ccc(-c2nnc(SCC(=O)N3CCOCC3)n2C)cc1OC`: the activation factor turned out to be 1.07 and the activity change, negative = activation is -7.45% (inactive).
For `Cc1ccc(N2C(=O)/C(=C/c3ccco3)SC2=S)cc1`, in that order: 0.396 and 60.5% (inactive).
For `Cc1ccc(NC(=O)C2CC(=O)n3c(nc4ccccc43)N2)cc1Cl` (stereo not given), in that order: 2.25 and -125% (active).
For `CC(=O)NCC(=O)N(c1c(C)n(C)n(-c2ccccc2)c1=O)C1(C(=O)NC2CCCC2)CCCCC1`, in that order: 0.98 and 2.05% (inactive).
As for `O=C(Nc1ccc(F)c(Cl)c1)Nc1csc2ccccc12`, the activation factor turned out to be 2.15 and the activity change, negative = activation was -115% (active).
`FC(F)Sc1ccc(NC(=S)NC2CCCC2)cc1`: the activation factor worked out at 1.23 and the activity change, negative = activation was -22.6% (inactive).
For the molecule `COc1ccc2[nH]c(=O)c(CN(C(C)=O)c3cccc(C)c3)cc2c1`, the activation factor turned out to be 0.991 and the activity change, negative = activation was 0.9% (inactive).
As to `COc1ccc(OC)c(S(=O)(=O)n2ccnc2C)c1`, the activation factor was found to be 0.998 and the activity change, negative = activation is 0.15% (inactive).
Regarding `O=C(CSc1ncn[nH]1)NCCc1ccccc1`, the activation factor was found to be 1.1 and the activity change, negative = activation was -10.3% (inactive).
For `O=C(O)CS(=O)(=O)c1ccc(Oc2ccc(S(=O)(=O)CC(=O)O)cc2)cc1`, in that order: 1.1 and -10.4% (inactive).
`CCOC(=O)c1c(NC(=O)CSc2nnc(CNc3ccc(F)cc3)o2)sc(C(C)=O)c1C`: the activation factor stood at 0.797 and the activity change, negative = activation is 20.2% (inactive).
Turning to `Cn1c(COc2ccc3ccccc3c2)nnc1SCC(=O)O`, the activation factor is 0.952 and the activity change, negative = activation was 4.85% (inactive).
Take `O=C1C[C@@H]2CCN3C(=O)CCC[C@@H]([C@H]23)[C@@H]1Cc1ccccc1`: the activation factor is 0.964 and the activity change, negative = activation was 3.55% (inactive).
For `CCCCNC(=O)C1CCN(C/C(C)=C/c2ccccc2)CC1`, in that order: 1.02 and -1.8% (inactive).
`C=C(C)Cn1c(=O)c2c(nc3n2CCN3c2cccc(Cl)c2C)n(C)c1=O`: the activation factor was 0.924 and the activity change, negative = activation is 7.6% (inactive).
For `C[C@H](CO)N1C[C@H](C)[C@@H](CN(C)S(=O)(=O)c2ccc(F)cc2)Oc2ccc(NC(=O)NC3CCCCC3)cc2C1=O`, in that order: 2.2 and -120% (active).
Consider `O=C(Nc1ccc(SC(F)F)cc1)c1cccc2nc3ccccc3nc12`, for which the activation factor came out at 0.946 and the activity change, negative = activation is 5.4% (inactive).
For `Cc1ccc(NC(=O)C2CCN(C(=O)NC3CCCCC3)CC2)cc1Cl`, in that order: 1.21 and -20.9% (inactive).
In the case of `Cc1cccc(CN2CCC(CNC(=O)CCNC(=O)Cn3ccc4ccccc4c3=O)CC2)c1`, the activation factor was 0.974 and the activity change, negative = activation is 2.6% (inactive).
For `O=C(CSc1nnc(-c2cccs2)n1-c1cccc(Cl)c1)c1cccc2c1OCCO2`, in that order: 0.901 and 9.9% (inactive).
In the case of `C#CCOCCOCCOCCNc1nc(N2CCN(C(=O)CCCCCCCCCCNC(=O)[C@H](CCCCN)n3cc(C)nn3)CC2)nc(N2CCN(C(=O)CCCCCCCCCCNC(=O)[C@H](CCCN=C(N)N)n3cc(C[C@@H](C)CC)nn3)CC2)n1`, the activation factor worked out at 3.95 and the activity change, negative = activation was -295% (active).
As for `S=c1[nH]ncn1/N=C/c1ccc(N2CCOCC2)cc1`, the activation factor was 1 and the activity change, negative = activation is -0.35% (inactive).
On to `C#CCOCCOCCOCCNc1nc(N2CCN(C(=O)CCCCCCCCCCNC(=O)Cn3cc(CCCCCN)nn3)CC2)nc(N2CCN(C(=O)CCCCCCCCCCNC(=O)[C@H]([C@@H](C)CC)n3cc(CCCCN=C(N)N)nn3)CC2)n1`, for which the activation factor worked out at 10 and the activity change, negative = activation is -904% (active).
As for `COC(=O)c1c(N)n(CCCN2CCOCC2)c2nc3ccccc3nc12`, the activation factor was 0.983 and the activity change, negative = activation is 1.65% (inactive).
Regarding `CC(=O)Nc1ccc(-n2cnnn2)cc1`, the activation factor was determined as 1.04 and the activity change, negative = activation is -3.5% (inactive).
For `CCOC(=O)c1ccc(N2CCN(c3ccccc3F)CC2)c(NC(=O)Nc2ccccc2)c1`, in that order: 3.14 and -214% (active).
For `COc1ccc(OC)c(NC(=O)C2C3CCC(C3=C(C)C)C2C(=O)O)c1` (stereo not given), in that order: 0.891 and 10.9% (inactive).
For `O=C(Nc1ccc(Cl)c(Cl)c1)Nc1cc(S(=O)(=O)N2CCOCC2)ccc1N1CCCC1`, in that order: 2.53 and -153% (active).
Turning to `Cc1ccc(-c2nnn(CC(=O)NC3CCN(Cc4ccccc4)CC3)n2)cc1`, the activation factor was determined as 1.04 and the activity change, negative = activation was -4.25% (inactive).
Turning to `Cc1cc(C)cc(NC(=O)NC2CCN(CC(=O)Nc3cccc(Cl)c3C)CC2)c1`, the activation factor came out at 1.68 and the activity change, negative = activation is -68.1% (inactive).
For `COc1ccc(NC(=O)C2CCN(c3nnnn3-c3ccccc3)CC2)cc1`, in that order: 0.976 and 2.45% (inactive).
`O=C(COc1ccccc1Cl)OCC(=O)N1CCN(S(=O)(=O)c2ccccc2)CC1`: the activation factor was determined as 0.883 and the activity change, negative = activation was 11.7% (inactive).
For `CCCN=C1N(CC)C[C@@H]2[C@@H]3C(=O)N(Cc4ccccc4)C(=O)[C@@H]3[C@](Cc3ccccc3)(C(=O)OC)N12`, in that order: 1.07 and -7.35% (inactive).
As for `CC(=O)N1CCN(c2ccc(NCc3ccc(C)cc3)cc2)CC1`, the activation factor turned out to be 1.09 and the activity change, negative = activation is -9.45% (inactive).
In the case of `COc1cc2sc(-c3ccccc3OC)c(-c3ccc(OCCN4CCOCC4)cc3)c2cc1OC`, the activation factor was 1 and the activity change, negative = activation was -0.3% (inactive).
Turning to `COc1ccc(-n2ncc3c(=O)n(CC(=O)N4c5ccccc5CC4C)cnc32)cc1` (stereo not given), the activation factor was determined as 1 and the activity change, negative = activation was -0.2% (inactive).
For `N/C(COc1cccc(Cl)c1)=N\NS(=O)(=O)c1ccccc1`, in that order: 0.875 and 12.6% (inactive).
For `O=C(Nc1ccc(S(=O)(=O)N2CCOCC2)cc1)C1CCCCC1`, in that order: 0.984 and 1.6% (inactive).
For `COc1cccc(NC(=O)Nc2ccc(C)c(Cl)c2)c1`, in that order: 2.17 and -117% (active).
`S=C(Nc1cc(Cl)cc(Cl)c1)NC1CCN(Cc2ccccc2)CC1`: the activation factor is 1.54 and the activity change, negative = activation is -53.5% (inactive).
For `CCOC(=O)N1CCC(NC(=O)C2CCC(Cn3c(=O)[nH]c4ccccc4c3=O)CC2)CC1` (stereo not given), in that order: 0.908 and 9.15% (inactive).
For `CC(C)c1ccc(CN2CCC(C(=O)NCc3cccnc3)CC2)cc1`, in that order: 1.04 and -4.3% (inactive).
For `CCOc1ccc(NC(=O)CC(c2ccccc2)c2ccc(F)cc2)cc1` (stereo not given), in that order: 1.44 and -43.6% (inactive).
With `CCOC(=O)Cc1cc(=O)n(-c2nc3ccccc3s2)[nH]1`, the activation factor amounted to 0.806 and the activity change, negative = activation is 19.4% (inactive).
In the case of `Cc1cc(Cl)cc(C)c1OCC(=O)O`, the activation factor turned out to be 1.06 and the activity change, negative = activation was -5.8% (inactive).
As to `COc1ccc(N2CCN(C(=O)Nc3cccc(C(F)(F)F)c3)CC2)cc1`, the activation factor was 1.14 and the activity change, negative = activation is -14.2% (inactive).
For `O=C(Nc1cccc(Cl)c1)NC1CC2CCC1C2` (stereo not given), in that order: 2.64 and -164% (active).
For `O=C(NCC1CC1(Cl)Cl)Nc1ccc(Cl)c(Cl)c1` (stereo not given), in that order: 2.53 and -153% (active).
